# From PubChem BioAssay AID720514 (Broad Institute, 2013)
# Among all 2,100 compounds or so, about 300 (14%) were called active. About 2% were inconclusive and are not listed. Only a sample is shown. Measured potencies and affinities stand elsewhere. A number with no mark means an inactive call.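 How the source made its calls: active means every replicate test run called active, with the signal falling and half-maximal concentration within twice the top valid dose; inconclusive means the replicate test runs disagree in their calls; inactive means every test run inactive, including effects in the opposite direction.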
# Assay: inhibitors of PGC1a acetylation in cells, dose response, cell-based, cherry-picked samples (AID 720514);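 further: 0% = neutral control wells and -100% = positive control wells; actives lower the acetylation signal so they count as inhibitors of PGC1a acetylation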
# Details: U2OS PGC1a acetylation, AlphaLISA, overnight; series mostly up to 19.5 µM; activity change, negative = inhibition: at the top concentration
row,Structure (SMILES),"activity change, negative = inhibition"
1,O=C(COC(=O)c1ccco1)NCc1ccc2c(c1)OCO2,35.4%
2,Cc1cccc(CS(=O)(=O)c2ncc(Cl)c(C(=O)Nc3ccc(F)cc3)n2)c1,41% [at 10 µM]
3,COc1ccc(C2CC(=O)N(C)c3ccccc3S2)cc1 (stereo unspecified),72.4%
4,CC1(C)CCCN(C(=O)N2c3ccccc3Sc3ccccc32)C1,99.6% [at 10 µM]
5,Cc1ccc(S(=O)(=O)CCSC(=N)N)cc1,87.2%
6,CC(=O)c1ccc(NC(=O)CSCC(=O)Nc2ccc3ccccc3c2)cc1,32.2%
7,CC1CC1C(=O)OCC(=O)NCc1ccc(Cl)cc1 (stereo unspecified),43.3%
8,COc1ccc(CC(=O)OCC(=O)NCc2ccco2)cc1,64.8%
9,O=C(NCc1ccco1)c1scc2c1OCCO2,30.4%
10,CC1CCCCN1C(=O)/C(=C\c1ccccc1)c1ccccc1 (stereo unspecified),26.4%
11,CCSc1ccc(NC(=O)c2cccnc2)cc1,210%
12,CCS(=O)(=O)N[C@H]1C=C[C@H](CC(=O)N2CCCCC2)O[C@H]1CO,46.5%
13,CC(=O)N(C)C[C@H]1Oc2cc(-c3ccc(C#N)cc3)ccc2S(=O)(=O)N([C@@H](C)CO)C[C@@H]1C,25.3%
14,C[C@H]1CN([C@@H](C)CO)S(=O)(=O)c2ccc(-c3cncnc3)cc2O[C@H]1CN(C)C(=O)CN(C)C,47.6% [at 10 µM]
15,COc1ccc(S(=O)(=O)Nc2ccc3c(c2)C(=O)N([C@@H](C)CO)C[C@@H](C)[C@H](CN(C)S(=O)(=O)c2ccc(Cl)cc2)OCCCC[C@H](C)O3)cc1,38.2% [at 10 µM]
16,COc1cc(CN2CC3(CCN(S(=O)(=O)c4cccs4)CC3)c3c(n(C)c4cc(OC)ccc34)[C@H]2CO)cc(OC)c1,49.9%
17,O=S(=O)(c1cccc(F)c1)N1CCN(Cc2cc3c(cc2Br)OCCO3)CC1,201%
18,Cc1ccc(-n2cccn2)c(CN2CCCC(C(=O)c3sccc3C)C2)c1 (stereo unspecified),61.7%
19,CCCNC(=O)[C@H]1[C@H](CO)[C@H]2Cn3c(ccc(-c4ccccc4)c3=O)[C@H]2N1C(=O)C1CC1,37.3%

row,Structure (SMILES),"activity change, negative = inhibition"
1,Cc1cc2c(cc1S(=O)(=O)N1CCc3ccccc31)NC(=O)CO2,75.4%
2,CCOc1ccccc1N(C)C(=O)C1CCN(S(=O)(=O)c2cccc3nonc23)CC1,65.8%
3,CCOC(=O)C1=CC[C@@H](c2ccc([N+](=O)[O-])cc2)N(S(=O)(=O)c2ccc(C)cc2)[C@H]1c1ccccc1,59.6% [at 10 µM]
4,Cc1ccc(-c2nnc(N3CCN(C(=O)COc4ccccc4)CC3)c3ccccc23)cc1,63.9%
5,CN1/C(=C\C(=O)c2cccc(S(=O)(=O)N3CCCCC3)c2)C(C)(C)c2ccccc21,45.8%
6,CCOc1ccccc1CN1CCN(C2CCC2)CC1CCO (stereo unspecified),49.6%
7,CC(=O)c1cccc(N(C(=O)Cn2nnc3ccccc32)C(C(=O)NCc2ccccc2)c2ccccn2)c1 (stereo unspecified),95.9%
8,COc1ccc(-c2nc(N)c(C#N)c(-c3cccnc3)c2C)cc1,159%
9,COc1ccc(OC)c(NC(=O)CSc2nnc(-c3cccnc3)s2)c1,252%
10,CCCOc1ccc(C(=O)Nc2cccnc2)cc1,133% [at 10 µM]
11,CCOC(=O)c1c(-c2ccc(C)cc2C)csc1NC(=O)CSc1nnnn1C,60.1%
12,CCOC(=O)c1oc2ccc(S(=O)(=O)N3CCC(C)CC3)cc2c1C,48.1%
13,O=C(CCCn1c(=O)[nH]c2cc(Cl)ccc2c1=O)NCCC1=CCCCC1,27.5%
14,C[C@@H]1CN([C@H](C)CO)C(=O)c2c(c3ccccc3n2C)-c2ccccc2CO[C@@H]1CN(C)C(=O)Nc1ccccc1C(F)(F)F,267%
15,COc1cc(OC)c2c(-c3cccc(-c4cccc(C)c4)c3)cc(=O)oc2c1,120% [at 10 µM]
16,COc1ccc(CCNC(=O)c2cc(-c3ccco3)on2)cc1OC,99.9% [at 10 µM]
17,O=C1OC(Oc2ccc(Br)cc2)(c2ccccc2)c2ccccc21 (stereo unspecified),149%
18,CC(=O)c1ccc(NC(=O)N2CCc3ccccc3C2)cc1,225%
19,CC(=O)c1cccc(N(C(=O)c2cnccn2)C(C(=O)NCc2ccccc2)c2ccco2)c1 (stereo unspecified),69.2%

row,Structure (SMILES),"activity change, negative = inhibition"
1,C[C@H](CO)N1C[C@H](C)[C@@H](CN(C)Cc2ccc3c(c2)OCO3)Oc2ccc(NC(=O)Nc3ccc4c(c3)OCO4)cc2CC1=O,44.8%
2,C[C@@H]1CN([C@@H](C)CO)C(=O)c2cccc(NC(=O)c3ccc(-c4nccs4)cc3)c2O[C@@H]1CN(C)C(=O)Nc1ccc(C(F)(F)F)cc1,10.9%
3,C[C@H]1CN([C@@H](C)CO)C(=O)c2cccc(NC(=O)c3cnccn3)c2O[C@H]1CN(C)Cc1ccc(C(=O)Nc2ccccc2N)cc1,369% [at 21 µM]
4,C[C@@H]1CN([C@@H](C)CO)C(=O)Cc2cc(NC(=O)Cc3ccccc3)ccc2O[C@H]1CN(C)C(=O)Nc1ccccc1,34.5%
5,C[C@H]1CN([C@@H](C)CO)C(=O)c2cccc(NC(=O)Nc3cccc4ccccc34)c2O[C@H]1CN(C)Cc1ccc(C(=O)Nc2ccccc2N)cc1,270%
6,Cc1cc(Cn2nc(C(=O)NCc3cccc(C(F)(F)F)c3)cc2-c2ccccc2)on1,84.2%
7,C[C@@H]1CN([C@@H](C)CO)C(=O)c2c(c3ccccc3n2C)-c2ccccc2CO[C@@H]1CN(C)C(=O)Nc1cccc(C(F)(F)F)c1,90.9%
8,C=C/C=C/[C@@H]1C(=C)CN2[C@H]1[C@H](Cc1ccccc1)OC(=O)[C@@H]2Cc1ccccc1,59.2%
9,O=C(NCCC(c1ccccc1)c1ccccc1)c1ccc(Br)o1,108%
10,CC(C)[C@H](C)NC(=O)N(C)C[C@H]1OCc2ccccc2-c2c(n(C)c3ccccc23)C(=O)N([C@H](C)CO)C[C@H]1C,87.6%
11,COc1ccc2c(c1)CCc1c(C(=O)NCCCn3ccnc3)noc1-2,42.4%
12,Cc1ccc(S(=O)(=O)N[C@@H]2C=C[C@H](CC(=O)NCCN3CCCCC3)O[C@@H]2CO)cc1,48.1%
13,CCCCC(=O)Nc1ccc(C(=O)NCCCn2ccnc2)cc1,343%
14,OC[C@H]1O[C@@H](n2cnc3c(NCc4ccco4)ncnc32)[C@H](O)[C@@H]1O,67%
15,O=C(Nc1ccc(F)cc1)N1CCN(c2nc3ccccc3s2)CC1,99.3%
16,O=C(Nc1ccccc1F)N1CCCCN2[C@H](CO)[C@H](c3ccc(C#Cc4ccccc4)cc3)[C@H]2C1,8.04%
17,O=C(Nc1ccc(F)cc1)N1CCCCN2[C@@H](CO)[C@@H](c3ccc(C#Cc4ccccc4)cc3)[C@@H]2C1,32.9% [at 10 µM]
18,O=c1[nH]nc(SCCS(=O)(=O)c2ccc(F)cc2)n1-c1ccccc1,64.8%
